Potency and outcome data for twelve compounds are collected here from PubChem BioAssay (Tox21).

Test [1] is described as follows: qHTS assay to identify small molecule agonists of the androgen receptor (AR) signaling pathway in the presence of an antagonist - cell viability counter screen (AID 1259379). Also: nearly all actives have a fitted effect of over 25% in size. Also: potency is read from the fitted curve at half-maximal effect. In outline:
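MDA-kb2 viability measured by CellTiter-Fluor fluorescence in the same wells as the luciferase signal; nilutamide 3.0uM final; 15-point compound titration; 16 hr at 37C.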

The nature of test [2]: qHTS assay to identify small molecule antagonists of the estrogen receptor beta (ER-beta) signaling pathway - cell viability counter screen (AID 1259382). Also: nearly all actives have a fitted effect of over 55% in size. Also: potency is read from the fitted curve at half-maximal effect. In outline: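 Readout: luminescence, CellTiter-Glo, same wells as bla assay. System: ER-beta-UAS-bla GripTite HEK293T, 2% charcoal-stripped FBS. Exposure: compounds plus 1nM 17-beta-estradiol, 16 hr, 37C.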
Test [3] concerns the target Estrogen receptor (Homo sapiens) (UniProt P03372). The test is described as follows: qHTS assay to identify small molecule agonists of the estrogen receptor alpha (ER-alpha) signaling pathway in the presence of an antagonist (AID 1259383; calls by dose curve; also: nearly all actives have a fitted effect of over 15% in size; also: potency is read from the fitted curve at half-maximal effect; as to activation: top concentration of the series differs between compounds). In outline:
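Quantitative HTS confirmation: compounds titrated at 15 concentrations onto estrogen-deprived VM7Luc4E2 cells carrying a four-ERE luciferase construct, with ICI-182,780 present at 10.0nM final. Signal is luminescence after 22hr exposure.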

Test [4] in a line: qHTS assay to identify small molecule agonists or antagonists of the thyroid stimulating hormone receptor (TSHR) signaling pathway - wild type cell line counter screen (AID 1259384; calls by dose curve). In outline:
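Wild-type HEK293 cells were plated 18 h at 37 C/5% CO2, pin-dosed with compound plus Ro20-1724 medium, held 30 min at room temperature, then given cAMP-d2 and anti-cAMP-cryptate; fluorescence was read after 1 h. Fifteen concentrations, triplicate.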

Test [5] can be described thus: qHTS assay to identify small molecule agonists of the estrogen receptor alpha (ER-alpha) signaling pathway in the presence of an antagonist - cell viability counter screen (AID 1259386).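 Also: cells exposed to compounds for 22 h at 37 °C before the viability read; nearly all actives have a fitted effect of over 30% in size.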 Also: potency is read from the fitted curve at half-maximal effect. An outline of the steps:
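The test measures whether compounds kill ER-alpha reporter cells (VM7Luc4E2) under antagonist co-treatment (ICI-182,780, 10.0nM). Fluorescence from CellTiter-Fluor is read after a 22hr exposure.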

Test [6] is described as follows: qHTS assay to identify small molecule antagonists of the TGF-beta/Smad signaling pathway - cell viability counter screen (AID 1346824). Also: nearly all actives have a fitted effect of over 50% in size. An outline of the steps: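 SBE-bla HEK 293T cells were plated overnight at 37 C, then given compounds in DMSO plus TGF-beta1 (added as 0.25 ng/mL solution) for 5 hr. After the bla read, CellTiter-Glo was added to the same wells and luminescence read after 30 min at room temperature.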

In test [7] the target is Estrogen receptor beta (Homo sapiens) (UniProt Q92731). Nature of the test: qHTS assay to identify small molecule antagonists of the estrogen receptor beta (ER-beta) signaling pathway (AID 1259378; active = well fitted inhibition curve with a large enough effect in the signal ratio in the repeat runs, not every such curve was filed as active; the % refers to the signal ratio). An outline of the steps: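 ER-beta-UAS-bla HEK293T (GripTite) cells in 2% charcoal-stripped FBS medium were preincubated 6 hr at 37C, dosed with compound, then stimulated with 1 nM E2 (final) for 16 hr; beta-lactamase reporter read by B/G FRET fluorescence after 2 hr substrate loading.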

The target of test [8] is Thyrotropin receptor (Homo sapiens) (UniProt P16473). The test is described as follows: qHTS assay to identify small molecule antagonists of the thyroid stimulating hormone receptor (TSHR) signaling pathway (AID 1259385; calls by dose curve; also: nearly all actives have a fitted effect of over 20% in size; also: potency is read from the fitted curve at half-maximal effect). An outline of the steps: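 TSHR-HEK293 cells were plated and held 18 h at 37C/5% CO2, then given compound plus Ro20-1724 and stimulated with TSH at 1.5 ng/mL final. After 30 min at room temperature, cAMP was detected with cAMP-d2/anti-cAMP-cryptate (1 h) by fluorescence.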

Test [9] concerns the target Progesterone receptor (Homo sapiens) (UniProt P06401). Nature of the test: qHTS assay to identify small molecule agonists of the progesterone receptor (PR) signaling pathway (AID 1346784; calls by dose curve; also: nearly all actives have a fitted effect of over 30% in size). In outline:
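Fluorescence from LiveBLAzer B/G FRET substrate cleavage (2 hr, RT) reported PR activation in PR-UAS-bla HEK 293T cells treated 16 hr at 37C/5% CO2 with compounds; medium contained 2% charcoal-stripped FBS.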

Test [10] can be described thus: qHTS assay to identify small molecule antagonists of the progesterone receptor (PR) signaling pathway - cell viability counter screen (AID 1346798). Also: nearly all actives have a fitted effect of over 50% in size. Also: potency is read from the fitted curve at half-maximal effect. In outline:
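CellTiter-Glo luminescence; PR-UAS-bla HEK293T, 3,000 cells/well; compound + R5020, 16 hr, 37C/5% CO2; 30 min RT before read.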

A short description of test [11]: qHTS assay to identify small molecule agonists of the progesterone receptor (PR) signaling pathway - cell viability counter screen (AID 1346799; calls by dose curve; also: nearly all actives have a fitted effect of over 45% in size; also: potency is read from the fitted curve at half-maximal effect). In outline:
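In parallel with the beta-lactamase readout, cytotoxicity toward PR-UAS-bla HEK293T cells was measured by CellTiter-Glo luminescence following 16 hr compound incubation in 2% charcoal-stripped FBS medium.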

Test [12] can be described thus: qHTS assay to identify small molecule agonists of the TGF-beta/Smad signaling pathway - cell viability counter screen (AID 1346829). Also: top concentration of the series differs between compounds; nearly all actives have a fitted effect of over 45% in size. In outline:
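SBE-bla HEK 293T cells plated overnight, compound exposure 5 hr at 37 C. Viability read in the same wells by CellTiter-Glo luminescence after 30 min at room temperature, following the beta-lactamase read.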

Test [13] can be described thus: qHTS assay to identify small molecule agonists of the TGF-beta/Smad signaling pathway (AID 1346859; active = well fitted activation curve with a large enough effect in the signal ratio in the repeat runs, not every such curve was filed as active; the % refers to the signal ratio; also: series mostly up to about 77 µM). In outline:
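After overnight seeding, SBE-bla HEK 293T cells are dosed with compounds in DMSO and kept 5 hr at 37 C, 5% CO2. LiveBLAzer-type FRET substrate is then applied for 2 hr at room temperature.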

In test [14] the target is Thyrotropin-releasing hormone receptor (Homo sapiens) (UniProt P34981). Nature of the test: qHTS assay to identify small molecule antagonists of the thyrotropin-releasing hormone receptor (TRHR) signaling pathway (AID 1346877; active = well fitted inhibition curve with a large enough effect in the repeat runs, not every such curve was filed as active; also: series mostly up to about 51 µM). An outline of the steps: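 Overnight-plated (18 h, 37 °C) HEK293 cells expressing TRHR were dye-loaded 2 h, treated with compound, then stimulated with TRH at 1 nM final. Fluorescence intensity was captured every second for 3 min.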

Test [15] has the same target. Nature of the test: qHTS assay to identify small molecule agonists of the thyrotropin-releasing hormone receptor (TRHR) signaling pathway (AID 1346891; calls by dose curve;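 also: HEK293 cells expressing TRHR with calcium dye readout; series mostly up to about 58 µM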). In outline:
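Compounds were tested as agonists at 15 concentrations, in triplicate, on TRHR-Hek293 cells; calcium-sensitive dye fluorescence was recorded for 3 min following addition.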

A short description of test [16]: qHTS assay to identify small molecule agonists of the estrogen receptor beta (ER-beta) signaling pathway - cell viability counter screen (AID 1259380). Also: nearly all actives have a fitted effect of over 30% in size. Also: potency is read from the fitted curve at half-maximal effect. In outline: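 Measured: luminescence from CellTiter-Glo after 30 min at room temperature, added to wells already read for the LiveBLAzer FRET reporter (2 hr substrate); ER-beta-UAS-bla HEK293T cells had 16 hr compound treatment at 37C, 5% CO2.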

Test [17] has as its target Progesterone receptor (Homo sapiens) (UniProt P06401). The test is described as follows: qHTS assay to identify small molecule antagonists of the progesterone receptor (PR) signaling pathway (AID 1346795; active = well fitted inhibition curve with a large enough effect in the signal ratio in the repeat runs, not every such curve was filed as active; the % refers to the signal ratio; also: potency is read from the fitted curve at half-maximal effect). An outline of the steps: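 Fluorescence intensity measured 2 hr after adding beta-lactamase FRET substrate to PR-UAS-bla HEK293T cells that had been co-treated 16 hr with compound and 1 nM R5020 (final concentration) in 2% charcoal-stripped FBS.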

For test [18], the target named is Estrogen receptor beta (Homo sapiens) (UniProt Q92731). Nature of the test: qHTS assay to identify small molecule agonists of the estrogen receptor beta (ER-beta) signaling pathway (AID 1259377; active = well fitted activation curve with a large enough effect in the signal ratio in the repeat runs, not every such curve was filed as active; the % refers to the signal ratio; also: potency is read from the fitted curve at half-maximal effect). In outline:
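qHTS in ER-beta-UAS-bla HEK293T cells: 6 hr settling, then 16 hr compound at 37C, then LiveBLAzer substrate 2 h at RT before fluorescence reading.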

Test [19] addresses Androgen receptor (Homo sapiens) (UniProt P10275). Nature of the test: qHTS assay to identify small molecule agonists of the androgen receptor (AR) signaling pathway in the presence of an antagonist (AID 1259381; calls by dose curve; also: nearly all actives have a fitted effect of over 15% in size). In outline: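 Luminescent ONE-Glo read, 30min at room temperature, follows 16hr compound exposure (15 concentrations) of MDA-kb2 cells at 37C, 0% CO2, with nilutamide added at 3.0uM final.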

Inconclusive results are not listed. Active and inactive are the calls of the source. Unless noted, calls follow the shape of the dose curve; as a rule, active = well fitted curve in the direction sought with a large enough effect in the repeat runs; inconclusive = weak or mixed curves; inactive = no such curve, though single readings can be large; an effect the other way counts as inactive or inconclusive.

Sequence of Estrogen receptor beta (Homo sapiens) (Q92731 whole entry, looked up): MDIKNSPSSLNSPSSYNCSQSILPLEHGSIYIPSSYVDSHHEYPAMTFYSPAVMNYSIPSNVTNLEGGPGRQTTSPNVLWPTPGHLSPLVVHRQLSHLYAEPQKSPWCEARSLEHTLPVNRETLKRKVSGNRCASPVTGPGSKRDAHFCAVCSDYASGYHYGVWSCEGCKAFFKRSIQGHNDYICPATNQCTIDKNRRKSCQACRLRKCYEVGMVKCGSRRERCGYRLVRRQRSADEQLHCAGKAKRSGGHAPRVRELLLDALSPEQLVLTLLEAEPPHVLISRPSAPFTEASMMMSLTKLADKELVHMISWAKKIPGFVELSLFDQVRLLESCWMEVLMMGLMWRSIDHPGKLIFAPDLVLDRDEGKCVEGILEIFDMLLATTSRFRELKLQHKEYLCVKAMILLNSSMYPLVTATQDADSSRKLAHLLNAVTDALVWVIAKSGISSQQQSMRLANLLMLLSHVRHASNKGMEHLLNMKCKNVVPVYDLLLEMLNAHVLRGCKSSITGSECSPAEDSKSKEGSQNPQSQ
Sequence of Thyrotropin receptor (Homo sapiens) (P16473 whole entry, looked up): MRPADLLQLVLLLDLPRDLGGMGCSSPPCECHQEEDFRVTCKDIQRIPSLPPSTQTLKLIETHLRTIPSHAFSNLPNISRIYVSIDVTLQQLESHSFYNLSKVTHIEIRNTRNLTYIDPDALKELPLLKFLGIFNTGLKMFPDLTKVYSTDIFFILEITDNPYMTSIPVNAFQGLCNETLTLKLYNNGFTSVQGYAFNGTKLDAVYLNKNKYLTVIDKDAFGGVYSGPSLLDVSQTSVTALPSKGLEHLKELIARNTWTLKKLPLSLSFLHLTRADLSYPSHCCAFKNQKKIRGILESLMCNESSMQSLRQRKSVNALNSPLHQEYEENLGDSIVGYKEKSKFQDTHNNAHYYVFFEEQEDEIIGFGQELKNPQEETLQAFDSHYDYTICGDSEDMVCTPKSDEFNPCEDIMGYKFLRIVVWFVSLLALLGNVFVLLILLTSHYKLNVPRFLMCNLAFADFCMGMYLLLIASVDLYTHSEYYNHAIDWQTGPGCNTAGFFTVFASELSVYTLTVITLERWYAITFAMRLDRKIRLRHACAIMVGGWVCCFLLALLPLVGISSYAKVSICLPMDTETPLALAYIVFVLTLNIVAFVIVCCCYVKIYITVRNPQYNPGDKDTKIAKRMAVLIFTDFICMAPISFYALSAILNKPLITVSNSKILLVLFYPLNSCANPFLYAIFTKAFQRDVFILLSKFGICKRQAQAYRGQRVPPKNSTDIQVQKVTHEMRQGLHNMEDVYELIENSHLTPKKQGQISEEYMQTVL
Sequence of Estrogen receptor (Homo sapiens) (P03372 whole entry, looked up): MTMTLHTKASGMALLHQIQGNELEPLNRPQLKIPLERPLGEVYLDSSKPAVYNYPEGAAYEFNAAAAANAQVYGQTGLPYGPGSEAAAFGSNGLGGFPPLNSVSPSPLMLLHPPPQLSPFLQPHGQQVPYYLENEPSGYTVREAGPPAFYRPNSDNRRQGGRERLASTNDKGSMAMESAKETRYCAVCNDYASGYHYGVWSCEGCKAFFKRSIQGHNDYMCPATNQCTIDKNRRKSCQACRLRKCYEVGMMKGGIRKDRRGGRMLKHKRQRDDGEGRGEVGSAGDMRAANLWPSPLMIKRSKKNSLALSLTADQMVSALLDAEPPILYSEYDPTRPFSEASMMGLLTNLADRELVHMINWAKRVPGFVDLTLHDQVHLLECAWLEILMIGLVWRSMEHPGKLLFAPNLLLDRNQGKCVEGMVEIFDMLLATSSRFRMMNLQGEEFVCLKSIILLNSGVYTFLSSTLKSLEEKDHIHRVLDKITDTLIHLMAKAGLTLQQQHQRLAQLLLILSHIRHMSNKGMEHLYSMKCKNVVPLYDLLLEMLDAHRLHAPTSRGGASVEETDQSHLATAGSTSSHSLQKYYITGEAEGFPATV
Sequence of Androgen receptor (Homo sapiens) (P10275 whole entry, looked up): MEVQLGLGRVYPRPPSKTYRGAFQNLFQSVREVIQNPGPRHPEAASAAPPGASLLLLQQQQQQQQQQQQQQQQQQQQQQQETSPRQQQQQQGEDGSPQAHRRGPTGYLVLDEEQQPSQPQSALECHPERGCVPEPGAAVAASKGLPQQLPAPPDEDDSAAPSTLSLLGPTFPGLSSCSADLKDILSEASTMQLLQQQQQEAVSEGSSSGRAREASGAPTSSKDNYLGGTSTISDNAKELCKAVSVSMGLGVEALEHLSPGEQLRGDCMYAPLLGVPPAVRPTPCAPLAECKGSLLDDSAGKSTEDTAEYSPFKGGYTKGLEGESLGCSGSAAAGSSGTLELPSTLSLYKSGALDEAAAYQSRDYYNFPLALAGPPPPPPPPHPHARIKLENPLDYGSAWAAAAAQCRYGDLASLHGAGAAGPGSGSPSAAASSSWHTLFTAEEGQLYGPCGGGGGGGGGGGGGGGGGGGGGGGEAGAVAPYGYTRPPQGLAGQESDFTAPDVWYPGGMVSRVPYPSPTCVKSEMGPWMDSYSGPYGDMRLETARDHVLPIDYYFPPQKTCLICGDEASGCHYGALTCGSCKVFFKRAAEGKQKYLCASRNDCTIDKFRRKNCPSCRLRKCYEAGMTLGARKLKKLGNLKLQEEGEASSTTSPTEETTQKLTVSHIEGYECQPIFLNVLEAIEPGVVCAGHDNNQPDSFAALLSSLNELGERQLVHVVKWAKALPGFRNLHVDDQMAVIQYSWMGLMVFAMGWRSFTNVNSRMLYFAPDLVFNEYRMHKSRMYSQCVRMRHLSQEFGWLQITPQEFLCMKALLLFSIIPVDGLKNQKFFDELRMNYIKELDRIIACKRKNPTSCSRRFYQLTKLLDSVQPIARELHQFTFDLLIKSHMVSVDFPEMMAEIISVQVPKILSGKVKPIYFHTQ
Sequence of Progesterone receptor (Homo sapiens) (P06401 whole entry, looked up): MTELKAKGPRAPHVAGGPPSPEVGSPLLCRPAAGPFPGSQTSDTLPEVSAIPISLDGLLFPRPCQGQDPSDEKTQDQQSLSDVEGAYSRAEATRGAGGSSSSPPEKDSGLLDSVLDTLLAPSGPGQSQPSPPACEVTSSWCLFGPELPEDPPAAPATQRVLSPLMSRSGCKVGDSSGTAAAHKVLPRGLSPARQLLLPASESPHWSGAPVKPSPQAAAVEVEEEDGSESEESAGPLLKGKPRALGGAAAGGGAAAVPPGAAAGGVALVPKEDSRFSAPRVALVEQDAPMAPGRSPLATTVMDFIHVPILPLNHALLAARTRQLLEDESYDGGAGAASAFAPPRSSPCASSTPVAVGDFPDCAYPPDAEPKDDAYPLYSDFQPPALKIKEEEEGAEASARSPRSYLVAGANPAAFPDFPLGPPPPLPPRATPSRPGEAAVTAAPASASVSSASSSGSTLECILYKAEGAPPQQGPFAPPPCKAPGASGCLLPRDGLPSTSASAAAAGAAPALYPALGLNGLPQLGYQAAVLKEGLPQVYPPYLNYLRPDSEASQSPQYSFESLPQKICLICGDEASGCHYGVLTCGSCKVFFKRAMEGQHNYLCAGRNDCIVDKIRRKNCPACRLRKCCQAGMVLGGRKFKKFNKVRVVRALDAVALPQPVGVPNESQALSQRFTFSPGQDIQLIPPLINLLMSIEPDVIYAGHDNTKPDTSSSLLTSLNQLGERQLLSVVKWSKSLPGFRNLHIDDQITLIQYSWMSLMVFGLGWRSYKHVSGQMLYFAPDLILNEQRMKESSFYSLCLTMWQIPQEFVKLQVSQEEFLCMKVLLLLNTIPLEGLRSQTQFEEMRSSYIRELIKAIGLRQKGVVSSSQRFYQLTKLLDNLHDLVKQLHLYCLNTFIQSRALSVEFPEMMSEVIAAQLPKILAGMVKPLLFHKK
Sequence of Thyrotropin-releasing hormone receptor (Homo sapiens) (P34981 whole entry, looked up): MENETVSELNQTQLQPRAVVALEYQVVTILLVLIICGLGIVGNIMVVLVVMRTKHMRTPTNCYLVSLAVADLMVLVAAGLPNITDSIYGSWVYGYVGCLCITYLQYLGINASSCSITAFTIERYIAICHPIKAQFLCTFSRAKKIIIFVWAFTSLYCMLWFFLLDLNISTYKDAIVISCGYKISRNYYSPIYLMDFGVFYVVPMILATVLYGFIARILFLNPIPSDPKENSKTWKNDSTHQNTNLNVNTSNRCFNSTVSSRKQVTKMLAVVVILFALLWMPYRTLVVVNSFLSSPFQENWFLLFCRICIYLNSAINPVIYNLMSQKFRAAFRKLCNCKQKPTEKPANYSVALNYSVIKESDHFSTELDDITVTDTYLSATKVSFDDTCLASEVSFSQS

Turning to `O=[N+]([O-])c1ccc(O/N=C/c2cc(Br)c(O)c(Br)c2)c([N+](=O)[O-])c1`, the figures for the Potency in [1] and in [5] were 48.3 µM (active) and 27.2 µM (active), respectively. Further, the Potency entry in test [2], in test [3] and in test [6] was “inactive” throughout. In addition, the compound was called inactive in test [4].

For `CCCCCCNC(=O)n1cc(F)c(=O)[nH]c1=O`, the Potency entry in test [7], in test [1], in [2], in test [8], in test [5] and in [9] was “inactive” each time. The Potency result in test [10], in test [11], in test [6], in test [12], in test [13] and in test [15] was “inactive” each time. In addition, the outcome in test [4] and in [14] was inactive.

As to `CC(C)(c1ccccc1)c1ccccc1`, the Potency result in [1], in test [16], in [2], in test [8], in test [5] and in test [9] was “inactive” in each case. Further, the Potency entry in test [17], in [10], in test [11], in test [6], in test [12] and in [13] was “inactive” in each case. In addition, the Potency result in test [15] was “inactive”. Further, the compound was called inactive in [4] and in test [14].

On to `C[C@@H]1CN(CCCn2c3ccccc3c3ccccc32)C[C@H](C)N1`, for which the Potency result in test [18], in test [5], in test [9], in [6], in test [12] and in test [13] was “inactive” in each case. Also, the Potency result in test [15] was “inactive”. The Potency is 10.6 µM (active) in test [16]; 11.9 µM (active) in test [2]; 33.5 µM (active) in test [8]; 29.8 µM (active) in [17]; 11.9 µM (active) in test [10]; 11.9 µM (active) in test [11]. The compound was classed as inactive in test [4] and in test [14].

With `COc1ccccc1N1CCN(CCCCNC(=O)c2ccc(-c3ccc(C(C)=O)cc3)cc2)CC1`, the Potency entry in test [16], in test [2], in test [3], in test [5], in [9] and in [17] was “inactive” throughout. In addition, the Potency result in test [10], in [11], in test [6] and in test [13] was “inactive” each time. The call in test [4] was inactive. In addition, the Potency in [8] is 18.8 µM (active).

As to `CC(C)C(O)(c1ccc(OC(F)(F)F)cc1)c1cncnc1` (stereo not drawn), the Potency entry in test [1], in [16], in test [2], in test [5], in [9] and in test [10] was “inactive” each time. Moreover, the Potency entry in test [11], in test [6], in test [12], in [13] and in test [15] was “inactive” throughout. The compound was classed as inactive in [4] and in [14]. Further, in test [17], the Potency was 30.5 µM (active).

As for `O=C(CCc1ccc(O)cc1)c1c(O)cc(O)cc1O`, the Potency in test [18] is 7.01 µM (active); in test [3] it was 24.9 µM (active); in test [17], 31.3 µM (active). Moreover, the Potency result in [16], in [19], in [2], in [8], in test [9] and in [6] was “inactive” in each case. Further, the Potency entry in [12], in test [13] and in test [15] was “inactive” throughout. Moreover, the compound was classed as inactive in [4] and in test [14].

For `CCCCCC[C@@H](O)C/C=C\CCCCCCCC(=O)OCC(O)CO` (stereo partly drawn), the Potency result in test [1], in test [19], in [3], in [5], in test [17] and in [11] was “inactive” each time. The Potency entry in [6], in [12], in [13] and in test [15] was “inactive” each time. Besides, the compound was called inactive in test [14].

In the case of `CC(CN(C)C)C(C)(O)Cc1ccc(Cl)cc1` (stereo not drawn), the Potency result in [1], in [19], in test [2], in [3], in test [5] and in [17] was “inactive” in each case. Further, the Potency result in test [10], in [6], in test [12], in test [13] and in test [15] was “inactive” in each case. The compound was called inactive in test [4] and in test [14]. In addition, the Potency in test [11] was 16.8 µM (active).

As for `C/C=C\C/C=C/CCCCCCCCOC(C)=O`, the Potency result in test [1], in test [3], in [8], in [5], in test [9] and in [6] was “inactive” throughout. Further, the Potency result in [12], in [13] and in test [15] was “inactive” each time. Further, the Potency in [16] is 61.1 µM (active). The compound was called inactive in test [4] and in test [14].

Consider `O=C1c2ccccc2C(=O)c2c(O)c(O)cc(O)c21`, for which the Potency in test [1] and in test [5] was 30.6 µM (active) in each case. Further, the Potency result in test [16], in test [19], in test [2], in test [3], in test [9] and in test [17] was “inactive” each time. In addition, the Potency result in test [10], in test [6], in test [12], in [13] and in test [15] was “inactive” in each case. In test [4], the call was inactive.

`CCC1CO1` (stereo not drawn): the Potency result in [1], in [16], in test [2], in [5], in [9] and in [17] was “inactive” each time. The Potency result in test [10], in test [11], in test [6], in test [12] and in test [13] was “inactive” in each case. The call in test [4] was inactive.
